This is an account of results in PubChem BioAssay (NCATS).

Results filed as inconclusive are left out. The source made the active and inactive calls. Calls follow the shape of the dose curve; as a rule, active = well fitted cell-killing curve with a large enough effect; inconclusive = small, poorly fitted or top-dose-only effect, or effect the other way; inactive = no such curve, though single readings can be large or run the other way.
Potency is read from the fitted curve at half-maximal effect.

A short description of the assay: Quantitative High-Throughput drug screen in 47 multiple myeloma cell lines against the NCATS MIPE library collection: VP6_DJ cell viability assay (AID 1919867). Also: nearly all actives have a fitted effect of over 40% in size. To be noted: ATP luminescence, 48 h; series mostly up to 45.8 µM. The source says: PI: Beverly A. Mock Ph.D.
Laboratory of Cancer Biology and Genetics,
Center for Cancer Research, National Cancer Institute,
National Institute of Health, Bethesda, Maryland
Drug resistance and disease progression are common in multiple myeloma (MM) patients, underscoring the need for new therapeutic combinations. […] We hypothesized that effective combinations would reduce MYC expression and enhance p16 activity. […] These preclinical data identify potentially useful drug combinations for evaluation in drug-resistant MM and reveal potential mechanisms of combined drug sensitivity.
Described herein is the primary MIPE qHTS used to cherrypick compounds. Validated compounds were then further tested for potential synergistic activiy.
[1] Peat TJ, Gaikwad SM, Dubois W, Gyabaah-Kessie N, Zhang S, Gorjifard S, Phyo Z, Andres M, Hughitt VK, Simpson RM, Miller MA, Girvin AT, Taylor A, Williams D, D'Antonio N, Zhang Y, Rajagopalan A, Flietner E, Wilson K, Zhang X, Shinn P, Klumpp-Thomas C, McKnight C, Itkin Z, Chen L, Kazandijian D, Zhang J, Michalowski AM, Simmons JK, Keats J, Thomas CJ, Mock BA. Drug combinations identified by high-throughput screening promote cell cycle transition and upregulate Smad pathways in myeloma. Cancer Lett. 2023 Aug 1;568:216284. doi: 10.1016/j.canlet.2023.216284. Epub 2023 Jun 24. PMID: 37356470; PMCID: PMC10408729.
SEQUENCE No. (e.g., 1, 2, 3, etc.); […] (e.g., Cells, Incubation, Reagent, etc.); VALUE and DESCRIPTION.
1; Cells; 5 uL; white, solid bottom 1536-well Greiner assay plate.
2; Compounds; 23 nL; Kalypsis pin tool (Wako USA) equipped with a 1536-well pin head to transfer to the assay plates.
3; Incubation; 48 hours; 37C incubation.
4; Reagent;5uL; CellTiter Glo (Promega).
5; Detector; 425V; Luminescence; Viewlux PerkinElmer.
NOTES (numbers refer to Sequence numbers above)
1. The cell-based screening methods employed in this study were like those previously published. Briefly, the corresponding myeloma cell lines were screened in 1,536-well plates with 500 cells, 5-uL per well for inhibition of cell viability (assessed by measuring ATP levels with CellTiterGlo).
2. NCATS MIPE 4.0 library of approved and investigational drugs were added using the Kalypsis pin tool. Wells treated with DMSO only for 100% viability and media only for 0% viability were used as controls.
3. The assay plates were covered and incubated for 48 hours in a 37C, 5% CO2 incubator with controlled humidity.
4. After 48 hours, CellTilter-GloTM luminescent substrate mix (Promega) reagent was added to the assay plate and plates we incubated for 5 min at room temperature.
5. Signal was measured as median relative luminescence units on a ViewLux (PerkinElmer) multiplate reader.
[1] Heske CM, Davis MI, Baumgart JT, Wilson K, Gormally MV, Chen L, Zhang X, Ceribelli M, Duveau DY, Guha R, Ferrer M, Arnaldez FI, Ji J, Tran HL, Zhang Y, Mendoza A, Helman LJ, Thomas CJ. Matrix Screen Identifies Synergistic Combination of PARP Inhibitors and Nicotinamide Phosphoribosyltransferase (NAMPT) Inhibitors in Ewing Sarcoma. Clin Cancer Res. 2017 Dec 1;23(23):7301-7311. doi: 10.1158/1078-0432.CCR-17-1121. Epub 2017 Sep 12. PMID: 28899971; PMCID: PMC6636827.
Take `CC=C(C)C(=O)N[C@@H](c1ccccc1)[C@@H](O)C(=O)O[C@H]1C[C@@]2(O)[C@@H](OC(=O)c3ccccc3)[C@@H]3[C@]4(OC(C)=O)CO[C@@H]4C[C@H](O)[C@@]3(C)C(=O)[C@H](OC(C)=O)C(=C1C)C2(C)C`: the Potency entry was “inactive”.

Consider `CC(=O)OCC1=C(C(=O)O)N2C(=O)[C@@H](N)[C@@H]2SC1`, for which the Potency result was “inactive”. The value for `O=c1cccc2n1CC1CNC[C@H]2C1` was 13200 nM (active); that for `COc1cc([C@@H]2c3cc4c(cc3[C@@H](O)C3COC(=O)C32)OCO4)cc(OC)c1O` (stereo not given in full) was 52.6 nM (active). Consider `CC1(N2CCC(n3c([C@@H]4CCCNC4)nc4ccccc43)CC2)CCCCCCC1`, for which the Potency was 14800 nM (active). In the case of `CC(=CCCC1=CCC(C2=CC(=O)OC2O)OC1O)CCC1=C(C)CCCC1(C)C` (stereo not given), the Potency is 4180 nM (active). As for `Cc1[nH]nc2ccc(-c3cncc(OC[C@@H](N)Cc4c[nH]c5ccccc45)c3)cc12`, the Potency was 296 nM (active).

In the case of `CC(C)(O)C(=O)Nc1ccc([N+](=O)[O-])c(C(F)(F)F)c1`, the Potency was 8330 nM (active).

In the case of `CCOC(=O)Nc1ccc(NCc2ccc(F)cc2)cc1N`, the Potency was 20900 nM (active). For the molecule `C#CC1(O)CCC2C3CCC4=CC(=O)CCC4(C)C3CCC21C` (stereo not given), the Potency result is “inactive”. The value for `c1cc2c(cc1[C@H]1OC[C@H]3[C@H]1CO[C@H]3c1ccc3c(c1)OCO3)OCO2` was “inactive”; that for `COc1ccc2c(c1)CN(C)CC2c1ccc(Cl)c(Cl)c1` (stereo not given) was 14800 nM (active). In the case of `CC(=O)O[C@@]12CO[C@H]1C[C@H](O)[C@@]1(C)C(=O)[C@H](O)C3=C(C)[C@@H](O)C[C@@](O)([C@@H](OC(=O)c4ccccc4)[C@@H]21)C3(C)C` it was 935 nM (active). `CC1=C(O)C(=O)C=C2C1=CC=C1[C@@]2(C)CC[C@@]2(C)[C@@H]3C[C@](C)(C(=O)O)CC[C@]3(C)CC[C@]12C`: the Potency is 935 nM (active). In the case of `CC[C@@H]1[C@@H](C)O[C@@](O)([C@@H](C)[C@H](O)[C@H](C)[C@H]2OC(=O)C=CC=C[C@@H](C)[C@@H]([C@@H](C)[C@@H](O)[C@H](C)[C@@]3(O)C[C@H](O[C@H]4C[C@H](O)[C@H](O)[C@H](C)O4)[C@H](CC)[C@@H](C)O3)OC(=O)C=CC=C[C@@H]2C)C[C@H]1O[C@H]1C[C@H](O)[C@H](O)[C@H](C)O1` it was 469 nM (active); in that of `Cc1c(N)nc([C@H](CC(N)=O)NC[C@@H](N)C(N)=O)nc1C(=O)N[C@H](C(=O)N[C@@H](C)[C@H](O)[C@@H](C)C(=O)N[C@@H](C(=O)NCCc1nc(-c2nc(C(=O)NCCC[S+](C)C)cs2)cs1)[C@@H](C)O)C(O[C@H]1O[C@H](CO)[C@H](O)[C@@H](O)[C@@H]1O[C@H]1O[C@H](CO)[C@@H](O)[C@H](OC(N)=O)[C@H]1O)c1cnc[nH]1` (stereo not given in full), 16600 nM (active); in that of `COc1ccc(N(C(=O)Oc2c(C)cccc2C)c2ccnc(Nc3ccc(N4CCN(C)CC4)cc3)n2)c(OC)c1`, 2960 nM (active). In the case of `C[C@@H]1[C@H](O)[C@@H](C)C=CC=CCCC=CC=CC=CC=C[C@H](O[C@H]2O[C@@H](C)[C@H](O)[C@@H](N)[C@@H]2O)CC2O[C@](O)(C[C@@H](O)[C@H](O)CC[C@@H](O)C[C@@H](O)C[C@@H](O)CC(=O)O[C@H]1C)C[C@H](O)[C@H]2C(=O)O` it was “inactive”; in that of `N=c1c2c(-c3ccccc3)c(-c3ccccc3)n(Cc3ccccc3)c2ncn1C1CCC(O)CC1` (stereo not given), 93.5 nM (active).

Consider `CC(C)[C@H]1C(=O)N[C@H](CO)Cc2c[nH]c3cccc(c23)N1C`, for which the Potency entry was “inactive”. In the case of `CC(C)(C)c1cc(C=C(C#N)C#N)cc(Br)c1O`, the Potency is 11800 nM (active). With `Cc1ccccc1-n1c(Cn2cnc3c(N)ncnc32)nc2cccc(C)c2c1=O`, the Potency was 187 nM (active). As to `CCCCCC[C@H]1C(=O)O[C@H](C)[C@H](NC(=O)c2cccc(NC=O)c2O)C(=O)O[C@@H](C)[C@@H]1OC(=O)CC(C)C`, the Potency was 46.9 nM (active). For `O=C(N[C@H]1CN2CCC1CC2)c1ccc(Cl)cc1`, the Potency was 7430 nM (active). As for `COC[C@H]1OC(=O)c2coc3c2[C@@]1(C)C1=C(C3=O)[C@@H]2CC[C@H](O)[C@@]2(C)C[C@@H]1OC(C)=O`, the Potency is 1870 nM (active). With `CCNC(=O)CC1N=C(c2ccc(Cl)cc2)c2cc(OC)ccc2-n2c(C)nnc21` (stereo not given), the Potency is 16600 nM (active). Take `CC(=Cc1csc(C)n1)[C@@H]1C[C@H]2O[C@@H]2CCC[C@H](C)[C@@H](O)[C@@H](C)C(=O)C(C)(C)[C@@H](O)CC(=O)O1`: the Potency entry is “inactive”. Take `CCNC(=O)C[C@@H]1N=C(c2ccc(Cl)cc2)c2cc(OC)ccc2-n2c(C)nnc21`: the Potency is 296 nM (active). `CC(C)[C@]12O[C@@H]1[C@@H]1O[C@]13[C@]1(O[C@H]1C[C@@H]1C4=C(CC[C@@]13C)C(=O)OC4)[C@H]2O`: the Potency entry was “inactive”. For `Cc1c(C(=O)c2cccc3ccccc23)c2cccc3c2n1[C@H](CN1CCOCC1)CO3`, the Potency entry was “inactive”. In the case of `CN1[C@H]2CC(O)C[C@H]1[C@H]1O[C@H]12` (stereo not given in full) it was 9350 nM (active); in that of `CC(O)=C(C#N)C(=O)Nc1cc(Br)ccc1Br`, 2960 nM (active); in that of `O=C(NCC1CCOCC1)c1cnc(Nc2ccc(Cl)cc2Cl)nc1C(F)(F)F`, 6620 nM (active). As for `COCC1(CO)C(=O)C2CCN1CC2` (stereo not given), the Potency is 4180 nM (active).

Turning to `C[C@@]12OC(=O)[C@]1([C@@H](O)[C@@H]1C=CCCC1)NC(=O)[C@H]2CCCl`, the Potency is 1 nM (active). Regarding `C[C@H]1CCCC=CC2C[C@H](O)C[C@@H]2[C@H](O)C=CC(=O)O1` (stereo not given in full), the Potency entry is “inactive”. The value for `CC=C(C)C(=O)O[C@H]1C(C)=C2[C@@H]3OC(=O)[C@@](C)(O)[C@@]3(O)[C@@H](OC(=O)CCC)C[C@](C)(OC(C)=O)[C@@H]2[C@@H]1OC(=O)CCCCCCC` was 52.6 nM (active). With `C[C@]12CC[C@H]3[C@@H](CCC4=CC(=O)CC[C@@]43C)[C@H]1CC[C@H]2OC(=O)CCC1CCCC1`, the Potency entry was “inactive”. As to `C[C@@H]1CC[C@@]2(OC1)O[C@H]1C[C@H]3[C@@H]4CC=C5C[C@@H](O[C@@H]6O[C@H](CO)[C@@H](O[C@@H]7O[C@@H](C)[C@H](O)[C@@H](O)[C@@H]7O)[C@H](O)[C@@H]6O[C@@H]6O[C@@H](C)[C@H](O)[C@@H](O)[C@@H]6O)CC[C@]5(C)[C@@H]4CC[C@]3(C)[C@@H]1[C@H]2C`, the Potency is 2960 nM (active). Regarding `CCOC(=O)c1c(C(C#N)=CN)c2ccc(Cl)c(Cl)c2n1C`, the Potency result was “inactive”.
